Screening data deposited in PubChem by National Center for Advancing Translational Sciences (NCATS).
LmPK inh – LmPK (Leishmania mexicana) enzyme inhibition. purified LmPK, Kinase-Glo ATP luminescence, 1 h. AID 1721. 290,000 compounds, 0.37% hits. Potency, µM (doses to about 57.5 µM), most hits filed as inhibitors
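Purified LmPK (0.1 nM) converted ADP (0.1 mM) to ATP with PEP (0.5 mM) in imidazole buffer pH 7.2 with KCl and MgCl2, 1 h at room temperature. ATP was read by Kinase-Glo luminescence; data normalized to uninhibited and no-enzyme controls.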
CHX counter – counter-screen hit for Shiga toxin inhibitors, cycloheximide | cell reporter, cycloheximide protein synthesis inhibition counterscreen | max response, % | 300,000 compounds, 12% hits | AID 2314; in the data active = max response mostly above about 13%, no sharp cut-off; inactive = mostly below about 14%; note: read at 38.3 µM for the half of the compounds with a filed dose
RE007 growth inh – less growth of the S. pombe RE007 Vpr strain | Potency, µM (series often up to 92.2 µM), hits mostly inhibitors | AID 651644 | 360,000 compounds, 0.21% hits | S. pombe RE007 Vpr strain, BacTiter-Glo ATP luminescence, 24 h; active = well fitted falling curve with a large enough effect; inconclusive = small, poorly fitted or top-dose-only effect; inactive = no such curve, though single readings can be large or run the other way; note: nearly all actives have a fitted effect of over 50% in size
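Fission yeast strain RE007, carrying one chromosomally integrated HIV-1 vpr copy, was seeded at OD 0.01 in PMG+AL medium with 23 nL pinned compound. After 24 h at 30 °C and 99% humidity, viability was read by BacTiter-Glo luminescence.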
FBPA Giardia inh – inhibitors of Giardia lamblia fructose-1,6-bisphosphate aldolase | purified Giardia FBPA | Potency, µM (doses to about 59.6 µM), actives largely listed as inhibitors | 290,000 compounds, 0.71% hits; note: nearly all actives have a fitted effect of over 55% in size
Target sequence (A8B2U2 whole entry, looked up): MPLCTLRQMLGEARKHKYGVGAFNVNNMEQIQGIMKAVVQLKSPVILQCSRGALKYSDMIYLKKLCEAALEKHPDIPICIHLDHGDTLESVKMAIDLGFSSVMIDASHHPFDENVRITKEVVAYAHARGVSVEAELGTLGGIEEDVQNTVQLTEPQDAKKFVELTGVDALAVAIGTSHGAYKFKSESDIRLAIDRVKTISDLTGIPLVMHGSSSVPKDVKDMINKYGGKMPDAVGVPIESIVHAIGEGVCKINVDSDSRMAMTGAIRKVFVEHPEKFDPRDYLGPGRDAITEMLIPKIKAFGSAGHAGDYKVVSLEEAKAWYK
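40 nM FBPA preincubated 10 min at RT with compound (up to 57.5 uM final), then substrate plus GAPDH/TPI/NAD/arsenate coupling and diaphorase/resazurin added. Fluorescence read after 20 min at RT, 525/598 nm.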
Shiga toxin inh – blocks Shiga toxin action in Vero cells; AID 2315; 290,000 compounds, 9.2% hits; inhibition, % at 38.7 µM; Vero cells, Shiga toxin protein synthesis inhibition reporter; in the data active = inhibition mostly above about 28%, no sharp cut-off; inactive = mostly below about 43%
TbPYK inhibitor – inhibitors of Trypanosoma brucei pyruvate kinase; 410,000 compounds, 0.12% hits; Q57TT1; AID 624173; Potency, µM (doses to about 76.8 µM), usual class: inhibitors; TbPYK enzyme, Kinase-Glo Plus ATP luminescence, 45 min; note: nearly all actives have a fitted effect of over 50% in size
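Assay buffer: 50 mM TEA pH 7.2, 100 mM KCl, 10 mM MgCl2, 0.05% BSA, 0.01% Tween-20. Pyruvate kinase from T. brucei plus substrate met compound, then ADP (130 uM final). Luminescence was read post 45 min RT.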
Numbers stand for hits; [ ] = dose if it differs, or a comment. The sample as a whole holds a higher share of hits than the screen did. Unless noted, calls come from the whole dose curve; as a rule, active = well fitted curve in the direction sought with a large enough effect; inconclusive = small, poorly fitted or top-dose-only effect, or another doubt; inactive = no such curve, though single readings can be large; an effect the other way counts as inactive or inconclusive.

Screening Nn1c(Cc2ccc(F)cc2)n[nH]c1=S returned LmPK inh inactive, CHX counter inactive, RE007 growth inh inactive, FBPA Giardia inh inconclusive, Shiga toxin inh inactive and TbPYK inhibitor inactive.
Cc1ccc(O)c(NC(=O)CCSc2nc(-c3ccco3)cc(C(F)(F)F)n2)c1 was read as TbPYK inhibitor inactive.
Screening NC(=O)C1CC(=O)N(c2ccc(OCc3ccc(Cl)c(Cl)c3)cc2)C1 (centres undefined) returned RE007 growth inh inactive and TbPYK inhibitor inactive.
Screening Nc1nc(-c2ccccc2)c(N=Nc2cccnc2)s1 returned LmPK inh inactive, CHX counter inactive, RE007 growth inh inactive, FBPA Giardia inh inactive, Shiga toxin inh inactive and TbPYK inhibitor inactive.
Screening COc1ccc(C(=O)O/N=C(\N)c2ccc(OC)c(OC)c2)cc1 returned LmPK inh inactive, CHX counter 26.9, RE007 growth inh inactive, FBPA Giardia inh inactive, Shiga toxin inh 159.9 and TbPYK inhibitor inactive.
COc1ccc(-n2c(C)n[nH]c2=O)cc1 was read as LmPK inh inactive, CHX counter inactive, RE007 growth inh inactive, FBPA Giardia inh inactive, Shiga toxin inh inactive and TbPYK inhibitor inactive.
Screening COc1ccc(/C=C/C(=O)Oc2cc(O)cc(O)c2)cc1 returned LmPK inh inactive, CHX counter 21, RE007 growth inh inactive, FBPA Giardia inh inactive, Shiga toxin inh 35 and TbPYK inhibitor inactive.
For Cc1ccc(C)c(C(=O)Cn2ncc(Cl)c(Cl)c2=O)c1 the results were LmPK inh inactive, CHX counter inactive, RE007 growth inh inactive, FBPA Giardia inh inactive, Shiga toxin inh inactive and TbPYK inhibitor inactive.
CC(=O)c1ccc(OCc2cc(C(=O)N3CC4C[C@@H]5CC3C[C@H](C4)C5)no2)cc1 was read as LmPK inh inactive, CHX counter 47, RE007 growth inh inactive, Shiga toxin inh 84 and TbPYK inhibitor inactive.
`O=C(Oc1ccc(-c2nnco2)cc1)N1CCCCC1` gave LmPK inh inactive, CHX counter 24.9, RE007 growth inh inconclusive, FBPA Giardia inh inactive, Shiga toxin inh 35.4 and TbPYK inhibitor inactive.
For COc1ccc(-c2csc(C(C)(NC(C)=O)c3ccccc3)n2)cc1 (centres undefined) the results were RE007 growth inh inactive and TbPYK inhibitor inactive.
`COc1cc(NCCCCCCCN)c2ncccc2c1` gave LmPK inh inactive, CHX counter inactive, RE007 growth inh inactive, FBPA Giardia inh inconclusive, Shiga toxin inh inactive and TbPYK inhibitor inactive.
`CCCOc1ccc(CSc2nc3ccccc3[nH]2)cc1` gave LmPK inh inconclusive, CHX counter 49, RE007 growth inh inconclusive, FBPA Giardia inh inactive, Shiga toxin inh 84 and TbPYK inhibitor inactive.
For CC1=CC(=O)C=CC1=Nc1ccc(N(C)C)cc1 the results were RE007 growth inh inactive[18.4 µM] and TbPYK inhibitor 35µM.
`COc1ccc(C(=O)/C=C/c2ccc(O)cc2)cc1` gave LmPK inh inactive, CHX counter 37, RE007 growth inh inactive, FBPA Giardia inh inactive, Shiga toxin inh 87 and TbPYK inhibitor inactive.
For Cc1cc2c(s1)c1cnn(Cc3ccc(C(C)C)cc3)c(=O)c1n2C the results were CHX counter inactive and Shiga toxin inh inactive.
`CCOC(=O)Nc1ccc(Cc2ccncc2)cc1` gave LmPK inh inactive, CHX counter 25.6, RE007 growth inh inactive, FBPA Giardia inh inactive, Shiga toxin inh inactive and TbPYK inhibitor inactive.
Screening CCc1cccc(-n2nnc(-c3nc(-c4ccc5c(c4)OCO5)no3)c2C)c1 returned TbPYK inhibitor inactive.
`Cc1cc(C)n(C2=NS(=O)(=O)c3ccccc32)n1` gave LmPK inh 13µM, CHX counter inactive, RE007 growth inh inactive, FBPA Giardia inh inactive, Shiga toxin inh inactive and TbPYK inhibitor inactive.
For CCCN(C(=O)Nc1cn(CC(C)C)c(=O)c2ccccc12)c1ccc(F)cc1 the results were TbPYK inhibitor inactive.
`COc1cc(C(=O)O/N=C(\N)c2ccccn2)cc(OC)c1OC` gave LmPK inh inactive, CHX counter 33.8, RE007 growth inh inactive, FBPA Giardia inh inactive, Shiga toxin inh 65.8 and TbPYK inhibitor inactive.
Cc1nn(-c2ccccc2)c2c1C(c1ccc(F)cc1F)C(C#N)=C(N)O2 (centres undefined) was read as LmPK inh inactive, CHX counter inactive, RE007 growth inh inactive, FBPA Giardia inh inactive, Shiga toxin inh inactive and TbPYK inhibitor inactive.
CC1C(=O)O[C@@H]2C[C@@H](C)[C@@H]3CCC(=O)[C@@]3(C)[C@@H](O)[C@H]12 (some centres undefined) was read as LmPK inh inactive, CHX counter inactive, RE007 growth inh inactive, FBPA Giardia inh inactive, Shiga toxin inh inactive and TbPYK inhibitor inactive.
For O=C(O)CCc1ccc(S(=O)(=O)Nc2ccccc2C(=O)NCCc2ccccc2)cc1 the results were LmPK inh inactive, CHX counter 30.0, RE007 growth inh inactive, FBPA Giardia inh inactive, Shiga toxin inh 79.6 and TbPYK inhibitor inactive.
For Cc1ccc(-c2nc(CS(=O)(=O)CC(=O)NCCc3ccccc3)c(C)o2)cc1 the results were TbPYK inhibitor inactive.
For CC(=O)c1cccc(OCc2cc(C(=O)N(C)C(C)c3ccccn3)no2)c1 (centres undefined) the results were LmPK inh inactive, CHX counter inactive, RE007 growth inh inactive, FBPA Giardia inh inactive, Shiga toxin inh inactive and TbPYK inhibitor inactive.
For NC(=S)Cc1nc(-c2ccc(Cl)cc2)cs1 the results were LmPK inh inactive, CHX counter inactive, RE007 growth inh inactive, FBPA Giardia inh inactive, Shiga toxin inh 80 and TbPYK inhibitor inactive.
O=c1c2ccccc2sn1-c1ccc(Cl)cc1 was read as RE007 growth inh 8.9µM and TbPYK inhibitor 32µM.
For COc1cccc(-c2nnc(SCC(=O)N3CCOCC3)o2)c1 the results were LmPK inh inactive, CHX counter 22, RE007 growth inh inactive, FBPA Giardia inh inactive, Shiga toxin inh inactive and TbPYK inhibitor inactive.
For Cc1ccc(-n2cnnn2)cc1Cl the results were LmPK inh inactive, CHX counter inactive, RE007 growth inh inactive, FBPA Giardia inh inactive, Shiga toxin inh inactive and TbPYK inhibitor inactive.
Screening O=C(Nc1ccc2ncccc2c1)Nc1ccc2ncccc2c1 returned LmPK inh inactive, CHX counter 19, FBPA Giardia inh inactive, Shiga toxin inh 47 and TbPYK inhibitor inactive.
Cc1ccc(C(=O)/C=C/c2ccccc2)o1 was read as LmPK inh inactive, CHX counter 40, RE007 growth inh inconclusive, FBPA Giardia inh inactive, Shiga toxin inh inactive and TbPYK inhibitor inactive.
CN1CCN(c2ccnc(-c3ccoc3)n2)CC1 was read as FBPA Giardia inh inactive.
For Cc1ccc(-n2c(COc3cccc(C)c3)n[nH]c2=S)cc1 the results were LmPK inh inconclusive, CHX counter inactive, RE007 growth inh inactive, FBPA Giardia inh inactive, Shiga toxin inh inactive and TbPYK inhibitor 16µM.
Screening Cc1ccc(N2C(=O)CC(Sc3nc4ccccc4o3)C2=O)cc1Cl (centres undefined) returned LmPK inh inactive, CHX counter inactive, RE007 growth inh 10µM, FBPA Giardia inh inactive, Shiga toxin inh inactive and TbPYK inhibitor inactive.
